Rab9 promoter act: qHTS Assay for Rab9 Promoter Activators. AID 485297, 2010. Huh7 Rab9 promoter-luciferase reporter, luminescence, 24 h. Potency, µM (doses to about 9.22 µM), hits mostly activators. 320,000 compounds, 2.8% hits; also: nearly all actives have a fitted effect of over 60% in size
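Cells were plated at 1500 per well in reduced-serum medium with 10% FBS and left 2 h. Compound in DMSO was then added for 24 h at 37 °C. Reporter signal was read by luminescence after 10 min with luciferase detection reagent.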
ELG1 genotoxic: qHTS screen for small molecules that induce genotoxicity in human embryonic kidney (HEK293T) cells expressing luciferase-tagged ELG1. HEK293T ELG1-luciferase reporter, luminescence, 16 h. Potency, µM (titrated, usually from 46 µM), most hits filed as activators. 330,000 compounds, 1.3% hits; also: nearly all actives have a fitted effect of over 60% in size
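Step 1: seed 2,000 HEK293T ELG1-luciferase cells per well. Step 2: add compound or DMSO, incubate 16 hr at 37 °C. Step 3: ONE-Glo, 30 min at room temperature, read luminescence.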
p53 reactivation: qHTS assay for re-activators of p53 using a Luc reporter. Potency, µM (titrated, usually from 92.2 µM), hits mostly activators. AID 504706, 2011. H1299 p53-A138V BP100-luciferase reporter, luminescence, 24 h. 320,000 compounds, 0.063% hits; also: nearly all actives have a fitted effect of over 45% in size
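p53-null H1299 cells stably carrying temperature-sensitive p53-A138V and a BP100-luciferase reporter were pinned with compounds (4-point, 1:5 series) and held 24 hrs at 37 deg C. Luminescence was read 10 min after detection reagent.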
SMN2 splice up: qHTS Assay for Enhancers of SMN2 Splice Variant Expression; HEK293 SMN2-luciferase splicing reporter, luminescence, 30-36 h; Potency, µM (doses to about 46.1 µM), usual class: activators; 210,000 compounds, 2.8% hits; also: nearly all actives have a fitted effect of over 55% in size
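qHTS luciferase splicing reporter: luminescence rises when SMN2 exon 7 is included in transfected HEK293 cells. Compound exposure lasted 30-36 h at 37C, with 4.5 mM final sodium butyrate as control, followed by a ONE-Glo read.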
FLuc counter: qHTS profiling assay for firefly luciferase inhibitor/activator using purifed enzyme and Km concentrations of substrates (counterscreen for miR-21 project); purified FLuc, Km substrates, luminescence inhibition; 360,000 compounds, 6.9% hits; AID 588342, 2011; Potency, µM (series often up to 57.5 µM), usual class: inhibitors; Luciferin 4-monooxygenase (Photinus pyralis), P08659; also: nearly all actives have a fitted effect of over 55% in size
Target sequence (P08659 whole entry, looked up): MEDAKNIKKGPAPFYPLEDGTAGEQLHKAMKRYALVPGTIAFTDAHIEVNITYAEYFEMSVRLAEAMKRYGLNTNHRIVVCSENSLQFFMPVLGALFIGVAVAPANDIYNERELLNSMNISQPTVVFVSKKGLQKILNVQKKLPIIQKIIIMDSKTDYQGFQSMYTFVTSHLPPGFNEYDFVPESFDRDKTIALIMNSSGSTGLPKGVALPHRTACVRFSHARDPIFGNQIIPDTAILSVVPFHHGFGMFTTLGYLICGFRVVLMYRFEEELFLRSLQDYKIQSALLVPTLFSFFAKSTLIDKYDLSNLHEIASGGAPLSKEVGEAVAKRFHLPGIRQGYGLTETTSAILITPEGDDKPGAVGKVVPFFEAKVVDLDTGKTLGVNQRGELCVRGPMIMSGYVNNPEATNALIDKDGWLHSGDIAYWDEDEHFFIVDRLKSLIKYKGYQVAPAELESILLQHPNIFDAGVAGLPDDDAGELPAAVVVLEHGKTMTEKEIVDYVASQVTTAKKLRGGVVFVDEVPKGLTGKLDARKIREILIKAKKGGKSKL
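Purified P. pyralis luciferase (10nM final) with 10uM D-luciferin and 10uM ATP (Km levels) in 50mM Tris acetate pH 7.5, 10mM Mg acetate, 0.01% Tween-20, 0.05% BSA; qHTS 6-point titration, ~60 µM downward; luminescence read.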
NPC1 prom act: qHTS Assay for NPC1 Promoter Activators | Huh7 NPC1 promoter luciferase reporter, 24 h | Potency, µM (titrated, usually from 9.22 µM), actives largely listed as activators | 320,000 compounds, 2.4% hits | AID 485313, 2010; also: nearly all actives have a fitted effect of over 60% in size
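Stably transfected Huh7 (NPC1 promoter→luciferase), 1500 cells/well in Opti-MEM + 10% FBS, 2 h settle, then compound 24 h at 37 °C. Luminescence after 10 min with Amplite reagent.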
Hits are given with their value; i = inactive; ? = inconclusive; nt = no result given; [ ] = remark or other dose. Most compounds without a hit are left out; they make up all but 7.4% or so of the library. Calls follow the shape of the dose curve; as a rule, active = well fitted curve in the direction sought with a large enough effect; inconclusive = small, poorly fitted or top-dose-only effect, or another doubt; inactive = no such curve, though single readings can be large; an effect the other way counts as inactive or inconclusive.

SMILES	Rab9 promoter act	ELG1 genotoxic	p53 reactivation	SMN2 splice up	FLuc counter	NPC1 prom act
Cc1ccc(-n2[nH]c(=O)c3cccnc32)cc1	i	i	i	i	i	i
COc1cccc(C(=O)Oc2ccc(/C=N/Nc3ccc(C(=O)O)cc3)cc2OC)c1	?	?	i	nt	24µM	0.45µM
CCCC(=O)N/C(N)=N/c1nc2ccccc2o1	0.708µM	?	i	nt	6.75µM	0.891µM
O=C(Nc1sc2c(c1C(=O)O)CCC2)c1cccs1	i	i	i	?	17µM	i
O=C(N/N=C/c1ccccc1OCc1ccccc1)c1cccs1	i	i	i	i	4.26µM	i
c1ccc2nc(-c3ccc4c(c3)OCO4)ccc2c1	0.32µM	2.6µM	?	13µM	0.95µM	0.56µM
COc1cccc(-c2noc(-c3ccc4c(c3)OCO4)n2)c1	0.562µM	1.83µM	?	nt	0.536µM	2.51µM
Cc1cccc(N2NC(=O)/C(=C/c3ccc(-c4ccc(Cl)c(C(=O)O)c4)o3)C2=O)c1	i	i	i	i	23.9µM	i
Cc1nn(-c2ccccc2)c(N2CCCCC2)c1/C=N/NC(=O)c1ccncc1	i	i	i	i	i	i
Cc1oc2c(CN3CCCC3)c(O)ccc2c(=O)c1-c1ccc(Br)cc1	i	i	i	i	i	i
COc1ccc(-n2c(=O)c(C)nc3cnc(Nc4cccc(OC)c4)nc32)cc1	nt	nt	nt	i	nt	nt
CNC(=S)N/N=C/C1=CCC2CC1C2(C)C (stereo not given)	i	i	i	i	i	i
Fc1ccc(-c2csc(=Nc3cccc(C(F)(F)F)c3)n2Cc2ccc3c(c2)OCO3)cc1	nt	nt	nt	i	i	nt
Cc1c(C(=O)OCCOc2ccccc2)[nH]c2c1C(=O)CC(c1ccccc1)C2 (stereo not given)	nt	nt	nt	i	i	nt
CC(C(=O)Nc1ccc2c(c1)OCCO2)n1nnc(-c2ccccc2)n1 (stereo not given)	i	i	i	i	i	i
COc1ccccc1C(=O)Nc1nnc(S(=O)(=O)N(C)Cc2ccccc2)s1	i	i	i	nt	?	i
O=C(Oc1ccc(OC(=O)C2CCC2)cc1)C1CCC1	i	i	?	i	?	i
CC(=O)c1ccc(NCC2COc3ccccc3O2)c([N+](=O)[O-])c1 (stereo not given)	1.1µM	?	?	5.6µM	17µM	2.8µM
CC1(C)C2CC=C(/C=N/NC(=O)c3ccccc3O)C1C2 (stereo not given)	i	i	i	i	7.57µM	i
Cc1cc(C(=O)CSc2n[nH]c(-c3ccccc3F)n2)c(C)n1Cc1cccs1	i	i	i	i	17µM	i
Cc1cccc(/C=N/NC(=O)C[n+]2ccccc2)c1	i	i	i	nt	i	i
O=C(Nc1ccc(C2SCCS2)cc1)c1ccccc1	1.41µM	?	i	nt	0.849µM	1.12µM
CCOC(=O)c1sc(N/N=C/c2cccc(C)c2)nc1C	?	i	?	i	8.5µM	?
O=C(Nc1nc2ccccc2[nH]1)C1CCC1	2.82µM	?	i	12.6µM	16.9µM	?
CC1(C)CC(NC(=O)c2ccccc2F)CC(C)(C)N1	i	i	i	nt	i	i
SMILES	Rab9 promoter act	ELG1 genotoxic	p53 reactivation	SMN2 splice up	FLuc counter	NPC1 prom act
COc1ccc(-c2cc(-c3ccccc3)c(C#N)c(S(C)=O)n2)cc1 (stereo not given)	i	i	i	i	i	i
CC1CCCCN1c1nc(-c2ccc(C(C)(C)C)cc2)nc2ccccc12 (stereo not given)	nt	nt	nt	i	3.4µM	nt
Cc1ccc(N2C(=O)N3[C@H](c4ccc(F)cc4)[C@@H]4C(=O)N(C5CCCCC5)C(=O)[C@@H]4[C@]3(C)C2=O)cc1	i	i	i	nt	i	i
Cn1c(SCC(=O)Nc2ccc(N3CCOCC3)cc2)nnc1-c1ccco1	i	i	i	nt	17µM	i
O=C(O)c1ccc(CNC(=O)C2CCCN2C(=O)OCc2ccccc2)cc1 (stereo not given)	i	i	i	nt	i	i
CCCc1ccc(S(=O)(=O)N/N=C(/C)c2ccc3c(c2)OCO3)cc1	i	i	i	nt	i	i
Cc1ccc(OCCSc2nc(N)cc(N)n2)cc1	1.8µM	?	i	nt	24µM	3.2µM
Cc1ccc(OCc2cc(C(=O)N3CC4C[C@@H]5CC3C[C@H](C4)C5)no2)cc1C	1.41µM	?	28.2µM	nt	8.49µM	3.55µM
O=C(CSc1nnc2[nH]c(=O)cc(-c3ccccc3)n12)Nc1ccccc1C(F)(F)F	nt	nt	nt	nt	2.69µM	nt
COc1ccc(C(=O)NCCn2cc(SCC(=O)NCC3CCCO3)c3ccccc32)cc1 (stereo not given)	i	i	i	nt	i	i
Cc1ccc(Nc2nc(N)nc(CSc3nc4ccccc4s3)n2)cc1	i	i	i	i	i	i
Cc1ccc(/C=C2\Oc3cc(OCC(=O)NN)ccc3C2=O)o1	i	i	i	nt	2.1µM	i
O=C(N/N=C/c1cc(Cl)cc([N+](=O)[O-])c1O)c1cccc(S(=O)(=O)N2CCOCC2)c1	i	i	i	nt	i	i
COCCn1c(C)cc(C(=O)COC(=O)Cc2n[nH]c(=O)c3ccccc23)c1C	?	i	i	nt	23.9µM	i
CC(C)(C)c1ccc2c(c1)C(=O)c1ccccc1C2=O	0.56µM	?	?	nt	1.3µM	0.89µM
COc1c(-c2ccc(O)cc2)oc2cc(O)cc(O)c2c1=O	i	i	i	nt	i	i
Cc1ccc(-c2ccc(SCC(=O)Nc3nonc3C)nn2)cc1	?	?	i	i	12µM	?
COc1ccc(OCc2cc(C(=O)N(C)CCC3CCOCC3)no2)c(Cl)c1	?	?	i	nt	17µM	?
Cc1nc2ccc(NC(=O)N(C(C)C)C(C)C)cc2s1	i	?	i	i	?	i
NS(=O)(=O)c1ccc2nc(NC(=O)Nc3ccccc3F)sc2c1	0.398µM	3.26µM	nt	nt	1.35µM	0.501µM
CC(=O)c1cc2c(cc1NS(=O)(=O)c1ccccc1Br)OCO2	i	i	i	nt	i	i
CC(C)CC(=O)N/C(N)=N/c1nc2ccccc2o1	1.41µM	?	i	nt	8.49µM	1.58µM
Cc1cccc(OCCSc2nc3ccc(NC(=O)COc4ccccc4)cc3s2)c1	nt	nt	nt	nt	i	nt
CC(OC(=O)Cn1[nH]c(=O)c2ccccc2c1=O)C(=O)Nc1ccc(Cl)cn1 (stereo not given)	i	i	i	nt	i	i
O=C(Cc1ccccc1)Nc1cccc(-c2nc3cccnc3s2)c1	nt	nt	nt	nt	i	nt
CN(CC(=O)Nc1ccccc1Br)C(=O)CNC(=O)c1ccc(Oc2ccccc2)cc1	i	i	i	nt	15µM	i
Cc1ccc(C)c(OCCn2c(-c3ccc(Cl)cc3)nc3ccccc3c2=O)c1C	nt	nt	nt	i	i	nt
Cc1cc(NC(=O)CCC(=O)N(c2ccc(F)cc2)C(C(=O)NC2CCCC2)c2cccnc2)no1 (stereo not given)	i	i	i	nt	i	i
COc1cc(C(=O)OCC(=O)c2cc(C)n(C)c2C)cc(OC)c1OC	i	i	i	i	i	i

Bioassay records: PubChem, National Center for Advancing Translational Sciences (NCATS)
